These results are taken from PubChem BioAssay (NCATS).

In test [1] the target is Bile acid receptor (Homo sapiens) (UniProt Q96RI1). Briefly: qHTS assay for small molecule agonists of farnesoid X receptor signaling (AID 588527).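 Note: 0% = vehicle basal and 100% = reference agonist.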 The settings on record: HEK293T FXR-UAS-bla, beta-lactamase ratio, 16 h; activation: stronger effect = higher value. The procedure, abridged:
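FXR-UAS-bla HEK293T, 10% dialyzed FBS; cpds up to 92 uM titration, 16 h 37 C; CCF4 dye 2 h RT; fluorescence. Normalized to chenodeoxycholic acid 100 uM (100%) and DMSO (0%); Hill fit gives EC50, efficacy.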
(qHTS replaces the single test concentration by a dilution series.)

Test [2] deals with Peroxisome proliferator-activated receptor delta (Homo sapiens) (UniProt Q03181). Briefly: qHTS assay for small molecule agonists of peroxisome proliferator-activated receptor delta signaling (AID 588534).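 Note: 0% = DMSO basal wells and 100% = positive control agonist at 10 µM.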 The procedure, abridged: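 Cells carrying a PPAR-delta beta-lactamase reporter were treated with compounds for 18 h at 37 °C in agonist mode. CCF4 fluorescence was read after 2 h; EC50 and efficacy from Hill fits.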
Chain of Peroxisome proliferator-activated receptor delta (Homo sapiens) (Q03181 whole entry, looked up): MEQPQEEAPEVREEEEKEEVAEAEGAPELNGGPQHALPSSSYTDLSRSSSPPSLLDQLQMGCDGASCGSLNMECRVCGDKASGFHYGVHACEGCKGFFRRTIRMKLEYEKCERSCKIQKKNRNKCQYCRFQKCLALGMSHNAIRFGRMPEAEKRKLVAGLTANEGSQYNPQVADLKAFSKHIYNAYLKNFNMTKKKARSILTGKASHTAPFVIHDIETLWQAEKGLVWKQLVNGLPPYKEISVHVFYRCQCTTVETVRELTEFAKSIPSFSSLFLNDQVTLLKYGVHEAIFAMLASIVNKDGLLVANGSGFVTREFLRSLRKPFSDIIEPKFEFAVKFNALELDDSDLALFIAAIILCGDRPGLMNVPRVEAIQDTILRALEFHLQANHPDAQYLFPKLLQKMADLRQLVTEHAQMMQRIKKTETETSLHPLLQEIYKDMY

Test [3] can be described thus: qHTS for Inhibitors of the Functional Ribonucleoprotein Complex (vRNP) of Lassa (LASV) Arenavirus: LASV Primary Screen - GLuc reporter signal (AID 1347082; calls by dose curve; tested in HEK293 reporter line; note: nearly all actives have a fitted effect of over 60% in size; note: potency is the fitted concentration of half-maximal effect).
A short description of test [4]: qHTS for Inhibitors of the Functional Ribonucleoprotein Complex (vRNP) of Lassa (LASV) Arenavirus: Viability assay - alamar blue signal for LASV Primary Screen (AID 1347083; calls by dose curve; tested in HEK293 reporter line; note: nearly all actives have a fitted effect of over 80% in size; note: potency is the fitted concentration of half-maximal effect).
Test [5] can be described thus: qHTS for Inhibitors of the Functional Ribonucleoprotein Complex (vRNP) of Lymphocytic Choriomeningitis Arenaviruses (LCMV): Viability assay - alamar blue signal for LCMV Primary Screen (AID 1347085; calls by dose curve; tested in HEK293 reporter line; note: nearly all actives have a fitted effect of over 80% in size; note: potency is the fitted concentration of half-maximal effect).
For test [6], the target named is Nucleoprotein (Lymphocytic choriomeningitis virus (strain Armstrong)) (UniProt P09992). Briefly: qHTS for Inhibitors of the Functional Ribonucleoprotein Complex (vRNP) of Lymphocytic Choriomeningitis Arenaviruses (LCMV): LCMV Primary Screen - GLuc reporter signal (AID 1347086). Note: nearly all actives have a fitted effect of over 70% in size. Note: potency is the fitted concentration of half-maximal effect.
Chain of Nucleoprotein (Lymphocytic choriomeningitis virus (strain Armstrong)) (P09992 whole entry, looked up): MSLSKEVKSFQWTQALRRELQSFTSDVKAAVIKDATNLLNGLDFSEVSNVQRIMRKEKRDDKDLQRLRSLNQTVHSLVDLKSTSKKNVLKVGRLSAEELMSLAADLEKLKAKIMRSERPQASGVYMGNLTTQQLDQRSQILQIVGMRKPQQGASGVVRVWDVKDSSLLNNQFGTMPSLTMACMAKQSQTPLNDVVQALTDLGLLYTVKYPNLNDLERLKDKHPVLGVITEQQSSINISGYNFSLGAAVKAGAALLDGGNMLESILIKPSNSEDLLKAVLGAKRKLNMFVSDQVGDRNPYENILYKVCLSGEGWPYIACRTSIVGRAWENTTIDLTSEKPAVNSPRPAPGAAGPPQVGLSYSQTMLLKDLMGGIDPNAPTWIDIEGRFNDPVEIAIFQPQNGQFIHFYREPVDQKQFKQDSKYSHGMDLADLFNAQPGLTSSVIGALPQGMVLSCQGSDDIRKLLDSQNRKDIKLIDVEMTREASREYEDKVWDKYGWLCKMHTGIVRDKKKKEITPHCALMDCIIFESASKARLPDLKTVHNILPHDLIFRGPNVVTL
Test [7] can be described thus: qHTS profiling for inhibitors of Plasmodium falciparum (3D7) proliferation (AID 743322).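 Note: infected erythrocytes exposed to compound for 72 h before lysis; 100% = DMSO vehicle wells and 0% = 0.29 µM artemisinin.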 The conditions noted are these: P. falciparum 3D7 proliferation; at 28.7 µM (top of the series). The procedure, abridged: (§1)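 Erythrocytes infected with P. falciparum (0.3% parasitemia, 2.5% hematocrit) incubated with compounds 72 h at 37 C, 5% CO2. Lysis with saponin/Triton buffer containing SYBR Green I, overnight at room temperature in the dark; DNA fluorescence (485/535 nm) normalised to 0.29 uM artemisinin and DMSO.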

Test [8] in a line: qHTS profiling for inhibitors of Plasmodium falciparum (DD2) proliferation (AID 743323; call rule not given here). The settings on record: lower = more inhibition; at 28.7 µM (top of the series). The procedure, abridged: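 SYBR Green fluorescence (ex 485, em 535 nm) of lysed cultures gives parasite DNA content; wells normalized to artemisinin (0.29 uM) and DMSO controls. Infected red cells: 0.3% parasitemia, 2.5% hematocrit, 72 h, 37 C.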

Test [9] can be described thus: qHTS profiling for inhibitors of Plasmodium falciparum (HB3) proliferation (AID 743324; active = well fitted curve in the direction sought with a large enough effect; an effect the other way counts as inactive or inconclusive;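 note: 100% = DMSO vehicle wells and 0% = artemisinin-treated control wells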). The conditions noted are these: Plasmodium falciparum HB3 blood-stage proliferation; at 28.7 µM (top of the series). The method, boiled down: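 P. falciparum HB3 grown in erythrocytes (0.3% parasitemia, 2.5% hematocrit final) with compound for 72 h at 37 C, 5% CO2. Parasite DNA detected by SYBR Green after saponin/triton lysis overnight; normalized to 0.29 uM artemisinin and DMSO.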

Test [10] is described as follows: qHTS profiling of the MIPE4 collection as inhibitors of Plasmodium falciparum (3D7) proliferation (AID 743344; call rule not given here;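 note: scaled between DMSO vehicle wells and 0.29 µM artemisinin as full inhibition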). The settings on record: P. falciparum 3D7 in erythrocytes, SYBR Green DNA fluorescence, 72 h; at 28.5 µM (top of the series) unless noted. The method, boiled down:
as §1

A short description of test [11]: qHTS profiling of the MIPE4 collection as inhibitors of Plasmodium falciparum (DD2) proliferation (AID 743345; call rule not given here). The conditions noted are these: P. falciparum Dd2 in erythrocytes, SYBR Green DNA, 72 h; at 28.5 µM (top of the series) unless noted. The procedure, abridged: as §1
Test [12] is described as follows: qHTS profiling of the MIPE4 collection as inhibitors of Plasmodium falciparum (DD2) proliferation (Rep 2) (AID 743346; call rule not given here). The settings on record: P. falciparum Dd2 in erythrocytes, SYBR Green DNA, 72 h; at 28.5 µM (top of the series) unless noted. The method, boiled down: as §1
Test [13] deals with Voltage-gated inwardly rectifying potassium channel KCNH2 (Homo sapiens) (UniProt Q12809). The test can be described thus: qHTS Assay for Small Molecule Inhibitors of the Human hERG Channel Activity (AID 588834; active = well fitted curve in the direction sought with a large enough effect; an effect the other way counts as inactive or inconclusive;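 note: top concentration of the series differs between compounds; % is set by controls: 0 for no effect and ±100 for the full control effect; lower thallium flux fluorescence means stronger hERG block; nearly all actives have a fitted effect of over 50% in size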). The procedure, abridged:
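Blockade is seen as reduced FluxOR thallium-flux fluorescence in U2OS cells expressing hERG from a BacMam construct, in Opti-MEM with 2% FCS. Concentration-response data fitted to the Hill equation for AC50.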

The target of test [14] is Luciferin 4-monooxygenase (Photinus pyralis) (UniProt P08659). Briefly: Biochemical firefly luciferase enzyme assay for NPC (AID 624030; active = well fitted curve in the direction sought with a large enough effect; an effect the other way counts as inactive or inconclusive;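 note: purified P. pyralis luciferase at 10 nM with luciferin and ATP substrate; 0% = DMSO and -100% = full luciferase inhibition by PTC124 control; nearly all actives have a fitted effect of over 70% in size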). The method, boiled down:
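Direct inhibition of firefly luciferase enzyme (10 nM final, 50 mM Tris Acetate) assessed by luminescence within 5 minutes. Percent activity scaled between DMSO and PTC124 positive control, with concentration-effect curves classified by fit quality and response.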

A short description of test [15]: S16 Schwann cell PMP22 intronic element beta-lactamase assay (AID 624044). Note: potency is the fitted concentration of half-maximal effect; nearly all actives have a fitted effect of over 15% in size. The method, boiled down: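 Rat S16 Schwann cells with beta-Lac driven by a PMP22 intronic element, compound-treated 24 h at 37 °C. LiveBLAzer FRET B/G read: 460 nm normalized to potassium clavulanate vs DMSO; 535 nm FRET as viability; concentration-effect curves classified.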

Inconclusive results are not listed. The source made the active and inactive calls. Unless noted, calls come from the whole dose curve.

Chain of Bile acid receptor (Homo sapiens) (Q96RI1 whole entry, looked up): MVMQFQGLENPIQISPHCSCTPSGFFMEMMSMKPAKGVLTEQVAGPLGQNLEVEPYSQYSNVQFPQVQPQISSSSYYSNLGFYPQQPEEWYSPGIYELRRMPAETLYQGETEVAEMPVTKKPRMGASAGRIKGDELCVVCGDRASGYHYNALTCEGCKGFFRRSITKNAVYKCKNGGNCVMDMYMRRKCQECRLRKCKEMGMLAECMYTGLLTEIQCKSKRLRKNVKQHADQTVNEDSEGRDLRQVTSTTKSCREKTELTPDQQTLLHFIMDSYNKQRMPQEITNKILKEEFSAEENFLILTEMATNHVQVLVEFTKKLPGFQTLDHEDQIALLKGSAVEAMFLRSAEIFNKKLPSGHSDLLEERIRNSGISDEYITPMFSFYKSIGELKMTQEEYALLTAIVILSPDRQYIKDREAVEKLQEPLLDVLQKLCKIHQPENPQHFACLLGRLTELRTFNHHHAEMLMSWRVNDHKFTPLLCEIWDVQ
Chain of Voltage-gated inwardly rectifying potassium channel KCNH2 (Homo sapiens) (Q12809 whole entry, looked up): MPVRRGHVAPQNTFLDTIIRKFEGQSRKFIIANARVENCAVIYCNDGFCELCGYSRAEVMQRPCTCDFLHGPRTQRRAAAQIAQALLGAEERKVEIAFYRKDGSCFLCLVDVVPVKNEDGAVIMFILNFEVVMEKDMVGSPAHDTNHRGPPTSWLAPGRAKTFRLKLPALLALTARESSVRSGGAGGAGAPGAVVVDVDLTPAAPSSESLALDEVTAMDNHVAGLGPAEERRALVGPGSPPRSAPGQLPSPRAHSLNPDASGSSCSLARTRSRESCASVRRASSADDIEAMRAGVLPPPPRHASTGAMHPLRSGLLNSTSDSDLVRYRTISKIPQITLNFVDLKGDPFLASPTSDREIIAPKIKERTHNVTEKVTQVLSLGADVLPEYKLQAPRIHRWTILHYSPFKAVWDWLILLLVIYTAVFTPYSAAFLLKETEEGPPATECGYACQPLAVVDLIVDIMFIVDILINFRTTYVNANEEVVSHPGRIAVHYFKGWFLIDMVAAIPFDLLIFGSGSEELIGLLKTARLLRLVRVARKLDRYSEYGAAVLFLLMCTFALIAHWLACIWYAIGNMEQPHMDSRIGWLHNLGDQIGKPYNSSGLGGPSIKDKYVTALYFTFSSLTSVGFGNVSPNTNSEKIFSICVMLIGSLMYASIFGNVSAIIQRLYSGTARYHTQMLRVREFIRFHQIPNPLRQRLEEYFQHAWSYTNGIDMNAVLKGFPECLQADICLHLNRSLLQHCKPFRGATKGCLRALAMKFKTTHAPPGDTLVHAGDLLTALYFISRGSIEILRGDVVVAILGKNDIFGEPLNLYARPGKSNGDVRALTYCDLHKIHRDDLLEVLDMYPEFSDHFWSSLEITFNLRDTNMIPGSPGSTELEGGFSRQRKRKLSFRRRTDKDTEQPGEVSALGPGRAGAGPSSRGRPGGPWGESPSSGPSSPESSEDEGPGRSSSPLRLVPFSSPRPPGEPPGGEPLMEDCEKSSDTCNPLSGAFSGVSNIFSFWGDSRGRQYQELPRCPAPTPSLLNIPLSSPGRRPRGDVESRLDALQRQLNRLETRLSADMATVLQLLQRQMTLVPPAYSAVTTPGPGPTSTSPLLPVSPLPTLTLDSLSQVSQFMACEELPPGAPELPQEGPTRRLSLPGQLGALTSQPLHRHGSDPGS
Chain of Luciferin 4-monooxygenase (Photinus pyralis) (P08659 whole entry, looked up): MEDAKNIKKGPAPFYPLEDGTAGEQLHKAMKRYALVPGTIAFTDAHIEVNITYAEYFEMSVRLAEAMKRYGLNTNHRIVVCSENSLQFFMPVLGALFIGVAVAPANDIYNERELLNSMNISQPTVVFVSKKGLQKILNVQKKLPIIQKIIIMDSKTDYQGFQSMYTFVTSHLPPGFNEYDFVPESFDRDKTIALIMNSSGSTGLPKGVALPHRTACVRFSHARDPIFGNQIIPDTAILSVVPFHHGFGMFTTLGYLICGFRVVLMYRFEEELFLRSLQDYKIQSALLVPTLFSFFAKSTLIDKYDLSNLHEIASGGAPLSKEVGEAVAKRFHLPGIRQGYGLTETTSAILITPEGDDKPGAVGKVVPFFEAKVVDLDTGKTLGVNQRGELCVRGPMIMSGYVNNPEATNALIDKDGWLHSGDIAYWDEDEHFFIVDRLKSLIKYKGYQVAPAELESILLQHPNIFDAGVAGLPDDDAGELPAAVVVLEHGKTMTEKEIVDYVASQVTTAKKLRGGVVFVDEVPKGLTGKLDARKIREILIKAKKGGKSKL

Take `CCCC/C=C\CCCCCCCCCC=O`: the activation in test [1] is -2.92% (inactive). The Potency entry in test [2], in [3], in test [4], in test [5] and in test [6] was “inactive” throughout.
With `OCCO`, in test [1], the activation is 1.31% (inactive). The Potency entry in test [2], in test [3], in [4], in test [5] and in test [6] was “inactive” in each case.
As for `CC(C)=CCC/C(C)=C/CC/C(C)=C/CO`, the Potency result in [2], in test [3], in test [4], in [5] and in [6] was “inactive” in each case.
In the case of `O=C(C[C@@H]1NCCC[C@@H]1O)Cn1cnc2ccccc2c1=O`, the remaining parasite growth % (stronger effect = lower value) in test [7] was -0.414%. In addition, the activity, percent of control in test [8] was -0.451%. In test [9], the remaining proliferation (% of control), lower = more inhibition was -0.569%. This molecule yielded a parasite growth, % of DMSO control in test [10] of 4.79%. Also, the parasite growth remaining, % of DMSO control (lower = more inhibition) in [11] stood at 6.53%. Further, in test [12], the parasite growth, % of control (lower = inhibition) stood at 22.5%. For the same molecule, the Potency entry in test [3], in [4], in test [5] and in test [6] was “inactive” throughout.
Take `O=C(OCc1ccccc1)c1ccccc1O`: the Potency entry in test [2], in test [3], in [4], in [5] and in [6] was “inactive” each time.
As to `C[C@H](CCC(=O)O)[C@H]1CC[C@H]2[C@@H]3[C@H](O)C[C@@H]4C[C@H](O)CC[C@]4(C)[C@@H]3CC[C@]12C`, the parasite growth, % of DMSO control in test [10] was 59.3%. For the same molecule, the parasite growth remaining, % of DMSO control (lower = more inhibition) in test [11] was found to be 92.9%. In addition, the parasite growth, % of control (lower = inhibition) in test [12] came out at 67.3%. The Potency entry in test [3], in test [4], in test [5] and in test [6] was “inactive” in each case.
For `O=C(O)/C=C/C(=O)O`, the Potency result in test [2], in test [13], in test [14], in [3], in test [4] and in test [5] was “inactive” each time. Besides, the Potency result in [6] is “inactive”.
For the molecule `c1ccc(CSCc2ccccc2)cc1`, the Potency entry in [2], in test [3], in test [4], in test [5] and in [6] was “inactive” throughout.
On to `COc1cc(CNC(=O)CCCCC=CC(C)C)ccc1O`, for which the parasite growth, % of DMSO control in test [10] was found to be 92.4%. Besides, the parasite growth remaining, % of DMSO control (lower = more inhibition) in test [11] came out at 103%. In test [12], the parasite growth, % of control (lower = inhibition) is 129%. The Potency entry in test [3], in [4], in [5] and in test [6] was “inactive” each time.
For the molecule `COC(=O)CCC(=O)OC`, the activation in test [1] was 2.67% (inactive). The Potency result in [2], in test [3], in [4], in test [5] and in [6] was “inactive” in each case.
Take `CC(C)=CCCC(C)CCO` (centres undefined): the Potency entry in [2], in test [3], in test [4], in test [5] and in [6] was “inactive” throughout.
Take `CC[C@H]1CN2CCc3cc(OC)c(OC)cc3[C@H]2C[C@@H]1C[C@@H]1NCCc2cc(OC)c(OC)cc21`: the Potency is 0.562 µM (active) in test [15]; 0.385 µM (active) in test [3]; 0.432 µM (active) in test [4]; 0.544 µM (active) in test [5]; 0.432 µM (active) in test [6].
Turning to `CCCCCCCCCCCCCCCC`, the Potency entry in test [2], in test [3], in test [4], in test [5] and in [6] was “inactive” in each case.
Consider `CC(=O)OC/C=C(\C)CCC=C(C)C`, for which the Potency result in test [2], in test [3], in test [4], in test [5] and in test [6] was “inactive” in each case.
Turning to `CCCCCCCCCCCCCCC`, the Potency entry in [2], in test [3], in test [4], in [5] and in test [6] was “inactive” in each case.
As for `CCNc1nc(N)nc(Cl)n1`, the Potency result in [2], in test [3], in test [4], in test [5] and in test [6] was “inactive” throughout.
For the molecule `CC/C=C\CCOC(=O)c1ccccc1O`, the Potency result in test [2], in test [3], in [4], in test [5] and in [6] was “inactive” each time.
